Assay [1] has as its target Paired box protein Pax-6 (Homo sapiens) (UniProt P26367). The experiment in a line: ATG_Pax6_CIS: Attagene CIS-FACTORIAL HepG2 Assay for human Paired Box 6 (PAX6) (AID 2282956). The following applies: HepG2 CIS-FACTORIAL PAX6 reporter transcription, RNA readout; actives raise or lower the signal. In outline:
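HepG2 cells transiently transfected with cis-promoter-driven multiplexed reporter units sensing endogenous transcription factor activity; 24 h chemical exposure. Reporter mRNA quantified by RT-PCR, 6-FAM labelling, HpaI digestion and capillary electrophoresis; bidirectional fit versus DMSO baseline.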

A short description of assay [2]: ATG_PXRE_CIS: Attagene CIS-FACTORIAL HepG2 Assay for human Pregnane X Receptor Element (PXRE) (AID 2282957). Conditions: HepG2 Attagene CIS-FACTORIAL PXRE reporter, mRNA; actives raise or lower the signal. In outline:
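Multiplexed cis-reporter assay in transiently transfected human HepG2 cells; 24 h chemical exposure. Reporter transcripts quantified by RT-PCR with fluorescent labeling and capillary electrophoresis.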

Assay [3] in a line: ATG_PPRE_CIS: Attagene CIS-FACTORIAL HepG2 Assay for human Peroxisome Proliferator-activated Response Element (PPRE) (AID 2282958). Conditions: HepG2 PPRE cis-element reporter, Attagene transcription factor profiling; actives raise or lower the signal. In outline:
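Multiplexed reporter transcription units under cis-regulatory promoters were transfected into HepG2 cells to capture endogenous factor activity. A 24 h incubation preceded RNA isolation and fluorescent RT-PCR fragment analysis.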

Assay [4] in a line: ATG_RORE_CIS: Attagene CIS-FACTORIAL HepG2 Assay for human RAR-related Orphan Receptor Element (RORE) (AID 2282959). The following applies: HepG2 Attagene cis-factorial RORE reporter, mRNA; actives raise or lower the signal. In a few lines: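 Fluorescence intensity of reporter-specific cDNA fragments, separated by capillary electrophoresis, gives the signal. Source: HepG2 liver cells transiently transfected with cis-element reporters and exposed 24 h; DMSO-normalized bidirectional fit.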

Assay [5] can be described thus: ATG_Sox_CIS: Attagene CIS-FACTORIAL HepG2 Assay for human SRY-box transcription factor (SOX) (AID 2282960). Conditions: HepG2 Attagene cis-factorial SOX reporter, mRNA; actives raise or lower the signal. In outline: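 After 24 h of chemical treatment, transfected HepG2 reporter cells are lysed for total RNA. Transcript levels come from RT-PCR with labelled primer extension and capillary electrophoresis, analysed bidirectionally versus DMSO.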

Assay [6] has as its target Transcription factor Sp1 (Homo sapiens) (UniProt P08047). Kind of assay: ATG_Sp1_CIS: Attagene CIS-FACTORIAL HepG2 Assay for human Specificity Protein 1 (Sp1) (AID 2282961). Conditions: HepG2 Sp1 cis-reporter transcription, actives raise or lower the signal. In outline:
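Sp1-driven reporter mRNA, read as capillary electrophoresis fluorescence after RT-PCR, in transiently transfected HepG2 cells dosed for 24 h; signal change in either direction relative to DMSO.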

A short description of assay [7]: ATG_SREBP_CIS: Attagene CIS-FACTORIAL HepG2 Assay for human Sterol Regulatory Element Binding (SREBP) (AID 2282962). Conditions: HepG2 Attagene cis-factorial SREBP reporter, mRNA; actives raise or lower the signal. In a few lines: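 HepG2 cells transiently transfected with multiplexed cis-promoter reporter units sensing endogenous transcription factors; reporter mRNA measured 24 h after dosing by RT-PCR, 6-FAM labeling, HpaI digestion and capillary electrophoresis. Bidirectional fit versus DMSO.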

In assay [8] the target is Signal transducer and activator of transcription 3 (Homo sapiens) (UniProt P40763). Kind of assay: ATG_STAT3_CIS: Attagene CIS-FACTORIAL HepG2 Assay for human Signal Transducer and Activator of Transcription 3 (STAT3) (AID 2282963). Conditions: HepG2, Attagene cis-factorial STAT3 reporter transcription; actives raise or lower the signal. In outline:
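Values derive from bidirectional fits relative to DMSO of reporter mRNA levels, measured by RT-PCR with capillary electrophoresis, in HepG2 cells carrying transiently transfected cis-regulated reporter units and exposed 24 h.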

A short description of assay [9]: ATG_TA_CIS: Attagene CIS-FACTORIAL HepG2 Assay for human TA Basal Promoter (AID 2282964). The following applies: HepG2 Attagene CIS-factorial TA basal promoter reporter; actives raise or lower the signal. In outline:
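HepG2 cells transiently transfected with multiple reporter units under cis promoter elements, reporting endogenous transcription factor activity; this endpoint tracks the TA basal promoter as background control. Reporter mRNA after 24 h dosing measured by RT-PCR/capillary electrophoresis; bidirectional fits versus DMSO.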

Assay [10] is described as follows: ATG_TCF_b_cat_CIS: Attagene CIS-FACTORIAL HepG2 Assay for human T-Cell-Factor with beta-catenin (TCF/b-cat) (AID 2282965). Conditions: HepG2 TCF/beta-catenin cis-reporter transcription, actives raise or lower the signal. In outline:
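Cells of the HepG2 line carry transiently transfected reporter units whose promoters respond to endogenous factors. Twenty-four hours post-dosing, reporter mRNA induction is measured by fluorescent RT-PCR and capillary electrophoresis, with DMSO as baseline.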

The text below walks through data of PubChem BioAssay (EPA / NIEHS).

Where a structure was tested more than once in an assay, its records may differ in their call. Calls of active or inactive are those of the source. Rule for the calls: active = hit-call score of the fitted dose curve at least 0.9, where 1 is the maximum; inactive = score below 0.9.

What is called AC50 is the concentration at which the activity in the assay is half-maximal.

Transcription factor Sp1 (Homo sapiens), sequence (P08047 whole entry, looked up): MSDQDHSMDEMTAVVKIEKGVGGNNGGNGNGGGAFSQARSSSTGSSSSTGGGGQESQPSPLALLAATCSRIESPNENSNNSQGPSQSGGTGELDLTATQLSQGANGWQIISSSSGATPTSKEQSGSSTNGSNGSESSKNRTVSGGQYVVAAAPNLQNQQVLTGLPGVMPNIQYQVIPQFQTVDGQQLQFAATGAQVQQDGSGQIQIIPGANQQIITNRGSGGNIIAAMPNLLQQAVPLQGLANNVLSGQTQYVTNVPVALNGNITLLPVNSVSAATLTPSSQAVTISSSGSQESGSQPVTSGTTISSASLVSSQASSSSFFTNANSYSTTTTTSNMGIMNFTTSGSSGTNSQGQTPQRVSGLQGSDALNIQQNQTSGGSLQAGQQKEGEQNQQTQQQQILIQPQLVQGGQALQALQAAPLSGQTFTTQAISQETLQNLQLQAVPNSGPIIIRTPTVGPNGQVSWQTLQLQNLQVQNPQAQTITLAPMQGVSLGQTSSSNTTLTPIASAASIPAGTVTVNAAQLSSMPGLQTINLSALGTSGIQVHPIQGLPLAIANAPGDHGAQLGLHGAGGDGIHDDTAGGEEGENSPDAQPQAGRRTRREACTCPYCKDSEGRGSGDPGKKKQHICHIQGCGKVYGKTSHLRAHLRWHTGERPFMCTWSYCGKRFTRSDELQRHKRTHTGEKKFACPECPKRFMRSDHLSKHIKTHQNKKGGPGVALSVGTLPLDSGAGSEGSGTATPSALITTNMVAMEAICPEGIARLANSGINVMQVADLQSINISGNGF
Paired box protein Pax-6 (Homo sapiens), sequence (P26367 whole entry, looked up): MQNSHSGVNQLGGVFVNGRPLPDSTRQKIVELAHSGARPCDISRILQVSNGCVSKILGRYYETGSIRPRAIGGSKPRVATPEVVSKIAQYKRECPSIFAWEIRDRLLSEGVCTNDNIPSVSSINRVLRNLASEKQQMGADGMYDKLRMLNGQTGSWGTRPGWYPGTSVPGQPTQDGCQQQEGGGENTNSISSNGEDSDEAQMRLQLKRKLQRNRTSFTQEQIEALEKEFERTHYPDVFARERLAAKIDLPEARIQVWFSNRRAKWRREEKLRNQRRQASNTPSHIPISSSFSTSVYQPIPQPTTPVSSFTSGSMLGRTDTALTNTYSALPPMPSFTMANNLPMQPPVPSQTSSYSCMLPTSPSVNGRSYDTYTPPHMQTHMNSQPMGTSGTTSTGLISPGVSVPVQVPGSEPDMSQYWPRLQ
Signal transducer and activator of transcription 3 (Homo sapiens), sequence (P40763 whole entry, looked up): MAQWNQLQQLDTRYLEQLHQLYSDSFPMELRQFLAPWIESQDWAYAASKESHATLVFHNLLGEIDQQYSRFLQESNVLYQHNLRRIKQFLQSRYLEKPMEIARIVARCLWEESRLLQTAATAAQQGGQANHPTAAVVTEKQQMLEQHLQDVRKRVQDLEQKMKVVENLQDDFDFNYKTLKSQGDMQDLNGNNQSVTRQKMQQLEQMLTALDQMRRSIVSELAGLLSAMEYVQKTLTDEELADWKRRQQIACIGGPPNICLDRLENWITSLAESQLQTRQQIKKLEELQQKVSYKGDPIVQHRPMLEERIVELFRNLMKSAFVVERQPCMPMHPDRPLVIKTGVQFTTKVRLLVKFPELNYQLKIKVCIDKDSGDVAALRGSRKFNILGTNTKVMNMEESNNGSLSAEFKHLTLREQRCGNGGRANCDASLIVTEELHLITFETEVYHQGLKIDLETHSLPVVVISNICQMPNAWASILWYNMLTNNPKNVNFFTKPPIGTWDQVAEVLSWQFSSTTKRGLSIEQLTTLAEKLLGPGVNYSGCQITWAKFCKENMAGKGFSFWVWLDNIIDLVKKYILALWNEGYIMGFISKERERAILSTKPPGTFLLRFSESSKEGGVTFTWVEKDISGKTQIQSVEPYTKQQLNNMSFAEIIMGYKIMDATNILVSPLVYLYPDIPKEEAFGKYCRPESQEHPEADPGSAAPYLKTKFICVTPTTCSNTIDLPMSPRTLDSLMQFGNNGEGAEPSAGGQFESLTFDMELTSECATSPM

As to `CCCCCCCC/C=C\CCCCCCCC(=O)OC[C@@H](O)[C@H]1OC[C@H](O)[C@H]1O`, the outcome in assay [1], in assay [3], in assay [4], in assay [5], in [6] and in assay [7] was inactive. In addition, the compound was called inactive in assay [8], in assay [9] and in assay [10]. In addition, the AC50 in assay [2] was 71.7 µM (active).
Regarding `NCC(F)(F)C(F)(F)C(F)(F)C(F)(F)F`, the result in assay [1], in [2], in [3], in [4], in assay [5] and in assay [6] was inactive. Besides, the compound was called inactive in assay [7], in assay [8] and in assay [10].
In the case of `CCN(CC)C(=S)SSC(=S)N(CC)CC`, the AC50 in assay [1] was 137 µM (active); in assay [2] it was 161 µM (active); in assay [5], 100 µM (active); in [6] it was 150 µM (active); in assay [7], 157 µM (active); in assay [10], 118 µM (active). Moreover, the compound was called inactive in [3], in assay [8] and in assay [9].
As to `CCCc1ccccc1`, the compound was called inactive in assay [1], in assay [2], in assay [3], in assay [5], in [6] and in assay [7]. For the same compound, the outcome in assay [8] and in assay [10] was inactive.
With `O=C(O)c1cccc(C(=O)O)c1`, the outcome in assay [1], in assay [2], in [3], in [5], in [6] and in assay [7] was inactive. Also, the call in assay [8], in assay [9] and in assay [10] was inactive.
As for `O=S1(=O)CCCO1`, the call in assay [1], in assay [2], in [3], in [4], in [5] and in assay [6] was inactive. Also, the compound was called inactive in [7], in assay [8], in [9] and in [10].
`CCCCCCCC1CCC(=O)O1` (stereo not given): the outcome in [1], in [2], in assay [3], in assay [4], in assay [5] and in assay [6] was inactive. For the same compound, the result in [7], in assay [8] and in [10] was inactive.
Turning to `COS(C)(=O)=O`, the call in assay [1], in assay [2], in assay [3], in [4], in assay [5] and in assay [6] was inactive. In addition, the result in assay [7], in [8] and in assay [10] was inactive.
Regarding `CCCCCCCCCC`, the result in [1], in [2], in assay [3], in assay [4], in [5] and in assay [6] was inactive. Also, the call in assay [7], in assay [8], in assay [9] and in [10] was inactive.
As to `CCOc1ccc2[nH]cc(C(=O)NCc3ccccc3)c(=O)c2n1`, the result in assay [1], in assay [3], in [5], in [6], in assay [7] and in assay [8] was inactive. Also, the compound was classed as inactive in assay [10]. Moreover, the AC50 in [2] is 26.7 µM (active).
Consider `C=CN1CCCC1=O`, for which the outcome in assay [2], in [3], in [4], in assay [5], in [6] and in assay [7] was inactive. Further, the outcome in assay [8], in assay [9] and in assay [10] was inactive.
Consider `CCCCCCCCN(C)C`, for which the result in [1], in assay [2], in assay [5], in assay [6], in assay [7] and in [8] was inactive. In addition, the call in assay [9] and in [10] was inactive.
On to `Cc1ccc(S(=O)(=O)NC(=O)NN2CCCCCC2)cc1`, for which the call in assay [1], in assay [2], in assay [3], in [5], in assay [6] and in assay [7] was inactive. In addition, the outcome in [8] and in assay [10] was inactive.
With `CCCCCCCCCCCCCCO`, the compound was classed as inactive in assay [1], in assay [5], in [6] and in assay [10]. In addition, the AC50 is 100 µM (active) in [2], 171 µM (active) in assay [7] and 158 µM (active) in [8].
`O=C(O)c1ccc2c(c1)nc(C(=O)NC1CCN(C3CC3)CC1)n2Cc1cc(-c2ccc(Cl)s2)on1`: the compound was classed as inactive in assay [2], in [4], in assay [5], in assay [6], in assay [7] and in assay [8]. Moreover, the result in assay [9] and in assay [10] was inactive. Further, the AC50 in assay [3] was 0.149 µM (active).
With `O=C(O)[C@H](O)[C@@H](O)C(=O)O`, the compound was called inactive in assay [1], in assay [2], in assay [4], in assay [5], in [6] and in [7]. In addition, the call in assay [8], in assay [9] and in [10] was inactive.
On to `CC[C@H](C)C(=O)O[C@H]1C[C@H](O)C=C2C=C[C@H](C)[C@H](CC[C@@H](O)C[C@@H](O)CC(=O)O)[C@H]21`, for which the compound was classed as inactive in assay [1], in [3], in assay [5], in assay [6], in assay [7] and in [8]. In addition, in assay [10], the result was inactive. For the same compound, the AC50 in assay [2] is 48.1 µM (active).
Consider `Cn1cc[nH]c1=S`, for which the compound was called inactive in assay [2], in assay [3], in [4], in assay [5], in assay [6] and in [7]. The compound was classed as inactive in assay [8], in assay [9] and in assay [10].
For `c1ccc2ncccc2c1`, the result in assay [1], in assay [2], in assay [3], in [5], in [6] and in assay [7] was inactive. The outcome in [8] and in assay [10] was inactive.
Regarding `O=C(N[C@H](CO)[C@H](O)c1ccc([N+](=O)[O-])cc1)C(Cl)Cl`, the AC50 in assay [2] was 69.7 µM (active) [middle of 4 runs]. The call in [2], in assay [3], in [4], in assay [5], in assay [6] and in assay [7] was inactive. Further, the call in [8] and in assay [10] was inactive.
